Source: PubChem BioAssay (NCATS)
Results filed as inconclusive are left out. Where a call stands in place of a potency, no number is given. Calls of active or inactive are those of the source. The call rests on the fitted dose curve; in most records, active means well fitted curve in the direction sought with a large enough effect; inconclusive means small, poorly fitted or top-dose-only effect, or another doubt; inactive means no such curve, though single readings can be large; an effect the other way counts as inactive or inconclusive.

How the values were obtained:
[1] = qHTS of pediatric cancer cell lines to identify multiple opportunities for drug repurposing: Primary screen for LAN-5 cells (AID 1347100); further: potency means the concentration at half of the fitted maximal effect
How it was run: (§1)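 Viability after 48 h compound treatment at 37C, 500-1,000 cells/well, read as ATP luminescence with CellTiter-Glo. Primary screens used 11-point (MIPE, 0.78 nM-46 µM) or 8-point (NPC, 0.59 nM-46 µM) final concentrations; follow-up screens used 11-point dilutions.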

[2] = qHTS of pediatric cancer cell lines to identify multiple opportunities for drug repurposing: Primary screen for BT-12 cells (AID 1347101); further: nearly all actives have a fitted effect of over 25% in size; further: potency means the concentration at half of the fitted maximal effect
How it was run: (§2)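 Cells (500-1,000/well) rested 5 h, then received compounds for 48 h; metabolically active cells were measured by CellTiter-Glo luminescence. Final concentrations spanned up to 46 µM (MIPE, 11-point) or 0.59 nM-46 µM (NPC, 8-point) in primary screens, 11-point in follow-ups.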

[3] = qHTS of pediatric cancer cell lines to identify multiple opportunities for drug repurposing: Primary screen for Rh18 cells (AID 1347102); further: nearly all actives have a fitted effect of over 65% in size; further: potency means the concentration at half of the fitted maximal effect
How it was run: as §1

[4] = qHTS of pediatric cancer cell lines to identify multiple opportunities for drug repurposing: Primary screen for OHS-50 cells (AID 1347103); further: nearly all actives have a fitted effect of over 40% in size; further: potency means the concentration at half of the fitted maximal effect
How it was run: as §2

[5] = qHTS of pediatric cancer cell lines to identify multiple opportunities for drug repurposing: Primary screen for RD cells (AID 1347104); further: nearly all actives have a fitted effect of over 55% in size; further: potency means the concentration at half of the fitted maximal effect
How it was run: (§3)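 500-1,000 cells/well; 5 h pre-incubation 37 °C/5% CO2; compound pinned; 48 h; CellTiter-Glo, 15 min RT; luminescence. MIPE 11-pt from 0.78 nM, NPC 8-pt from 0.59 nM final. Bortezomib 2.3 µM final as positive control.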

[6] = qHTS of pediatric cancer cell lines to identify multiple opportunities for drug repurposing: Primary screen for MG 63 (6-TG R) cells (AID 1347105); further: nearly all actives have a fitted effect of over 50% in size; further: potency means the concentration at half of the fitted maximal effect
How it was run: as §3

[7] = qHTS of pediatric cancer cell lines to identify multiple opportunities for drug repurposing: Primary screen for control Hh wild type fibroblast cells (AID 1347106); further: nearly all actives have a fitted effect of over 55% in size; further: potency means the concentration at half of the fitted maximal effect
How it was run: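 Cells (500-1,000/well) in growth media were settled 5 h at 37 degrees C, then given compounds for 48 h. Viability was read as CellTiter-Glo luminescence. Primary runs used MIPE at 11 points (0.78 nM-46 µM) and NPC at 8 points (0.59 nM-46 µM); follow-ups used 11 points.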

[8] = qHTS of pediatric cancer cell lines to identify multiple opportunities for drug repurposing: Primary screen for Rh30 cells (AID 1347107); further: nearly all actives have a fitted effect of over 75% in size; further: potency means the concentration at half of the fitted maximal effect
How it was run: as §1

[9] = qHTS of pediatric cancer cell lines to identify multiple opportunities for drug repurposing: Primary screen for Rh41 cells (AID 1347108); further: nearly all actives have a fitted effect of over 70% in size; further: potency means the concentration at half of the fitted maximal effect
How it was run: as §3

[10] = qHTS of pediatric cancer cell lines to identify multiple opportunities for drug repurposing: Confirmatory screen for NB1643 cells (AID 1347109); further: nearly all actives have a fitted effect of over 45% in size; further: potency means the concentration at half of the fitted maximal effect
How it was run: as §1

[11] = qHTS of pediatric cancer cell lines to identify multiple opportunities for drug repurposing: Confirmatory screen for A673 cells (AID 1347110); further: potency means the concentration at half of the fitted maximal effect; nearly all actives have a fitted effect of over 65% in size
How it was run: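 A673 cells seeded at 500-1,000 cells/well, rested 5 h, then dosed; primary MIPE 11-point (0.78 nM to 46 µM), NPC (0.59 nM to 46 µM); confirmatory 11-point. CellTiter-Glo luminescence after 48 h.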

[12] = qHTS of pediatric cancer cell lines to identify multiple opportunities for drug repurposing: Confirmatory screen for SK-N-MC cells (AID 1347111);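 further: potency means the concentration at half of the fitted maximal effect; cells exposed to compound for 48 h before the readout; nearly all actives have a fitted effect of over 70% in size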
How it was run: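 SK-N-MC cells at 500-1,000 cells/well in growth media were pre-incubated 5 h, then exposed to compounds at 11-point dilutions for 48 h at 37 degrees C, 5% CO2. Viability was read as CellTiter-Glo luminescence.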

[13] = qHTS of pediatric cancer cell lines to identify multiple opportunities for drug repurposing: Confirmatory screen for LAN-5 cells (AID 1347113); further: nearly all actives have a fitted effect of over 65% in size; further: potency means the concentration at half of the fitted maximal effect
How it was run: as §1

[14] = qHTS of pediatric cancer cell lines to identify multiple opportunities for drug repurposing: Confirmatory screen for SJ-GBM2 cells (AID 1347116); further: potency means the concentration at half of the fitted maximal effect; nearly all actives have a fitted effect of over 60% in size
How it was run: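 Viability measured as metabolically active cells via CellTiter-Glo luminescence following 48 hours of compound exposure, 11-point dilutions in confirmatory testing. 500-1,000 cells/well plated 5 hours before dosing; controls were DMSO and 2.3 µM bortezomib.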

[15] = qHTS of pediatric cancer cell lines to identify multiple opportunities for drug repurposing: Confirmatory screen for BT-37 cells (AID 1347117); further: nearly all actives have a fitted effect of over 55% in size; further: potency means the concentration at half of the fitted maximal effect
How it was run: as §1

[16] = qHTS of pediatric cancer cell lines to identify multiple opportunities for drug repurposing: Confirmatory screen for control Hh wild type fibroblast cells (AID 1347121); further: nearly all actives have a fitted effect of over 70% in size
How it was run: as §1

[17] = qHTS of pediatric cancer cell lines to identify multiple opportunities for drug repurposing: Confirmatory screen for Rh41 cells (AID 1347123);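 further: 48 h compound exposure; nearly all actives have a fitted effect of over 60% in size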; further: potency means the concentration at half of the fitted maximal effect
How it was run: as §1

[18] = qHTS of pediatric cancer cell lines to identify multiple opportunities for drug repurposing: Confirmatory screen for BT-12 cells (AID 1347112); further: nearly all actives have a fitted effect of over 55% in size
How it was run: as §1

Row | SMILES | Potency [1] | Potency [2] | Potency [3] | Potency [4] | Potency [5] | Potency [6] | Potency [7] | Potency [8] | Potency [9] | Potency [10] | Potency [11] | Potency [12] | Potency [13] | Potency [14] | Potency [15] | Potency [16] | Potency [17] | Potency [18]
1 | CCCOC(=O)Cc1ccc(OCC(=O)N(CC)CC)c(OC)c1 | inactive | inactive | inactive | inactive | inactive | inactive | inactive | inactive | inactive | – | – | – | – | – | – | – | – | –
2 | COc1cc(CC#N)cc(OC)c1OC | inactive | inactive | inactive | inactive | inactive | inactive | inactive | inactive | inactive | – | – | – | – | – | – | – | – | –
3 | COc1cc(N)c(Cl)cc1C(=O)NC1CN2CCC1CC2 (centres undefined) | inactive | inactive | inactive | inactive | inactive | inactive | inactive | inactive | inactive | – | – | – | – | – | – | – | – | –
4 | CC(C)NCC(O)c1ccc(N)c(C#N)c1 (centres undefined) | inactive | inactive | inactive | inactive | inactive | inactive | inactive | inactive | – | – | – | – | – | – | – | – | – | –
5 | CNC(=O)NC(O)C(Cl)(Cl)Cl (centres undefined) | inactive | inactive | inactive | inactive | inactive | inactive | inactive | inactive | – | – | – | – | – | – | – | – | – | –
6 | Cc1ccc(N=CN(C)C=Nc2ccc(C)cc2C)c(C)c1 | inactive | inactive | inactive | inactive | inactive | inactive | inactive | inactive | inactive | – | – | – | – | – | – | – | – | –
7 | COP(=S)(OC)Oc1ccc(S(N)(=O)=O)cc1 | inactive | inactive | inactive | inactive | inactive | inactive | inactive | inactive | – | – | – | – | – | – | – | – | – | –
8 | CCN1CCCC1CNC(=O)C(O)(c1ccccc1)c1ccccc1 (centres undefined) | inactive | inactive | inactive | inactive | inactive | inactive | inactive | inactive | inactive | – | – | – | – | – | – | – | – | –
9 | C[C@@H]1CN(C2CCC(C#N)(c3ccc(F)cc3)CC2)CC[C@]1(C(=O)O)c1ccccc1 (some centres undefined) | inactive | inactive | inactive | inactive | inactive | inactive | inactive | inactive | – | – | – | – | – | – | – | – | – | –
10 | Cc1c(Cl)c(=O)oc2cc(OP(=O)(OCCCl)OCCCl)ccc12 | inactive | inactive | inactive | inactive | inactive | inactive | inactive | inactive | inactive | – | – | – | – | – | – | – | – | –
11 | CCS(=O)(=O)C(C)(C)S(=O)(=O)CC | inactive | inactive | inactive | inactive | inactive | inactive | inactive | inactive | – | – | – | – | – | – | – | – | – | –
12 | CC(C)(C)OC(=O)c1ncn2c1[C@@H]1CCCN1C(=O)c1c(Br)cccc1-2 | inactive | inactive | inactive | inactive | inactive | inactive | inactive | inactive | inactive | – | – | – | – | – | – | – | – | –
13 | O=C(N[C@@H]1N=C(c2ccccc2F)c2cccc3c2N(CC3)C1=O)c1cc2ccccc2[nH]1 | inactive | inactive | inactive | inactive | inactive | – | inactive | inactive | inactive | – | – | – | – | – | – | – | – | –
14 | COP(=O)(OC)OC=C(Cl)Cl | inactive | inactive | inactive | inactive | inactive | inactive | inactive | inactive | inactive | – | – | – | – | – | – | – | – | –
15 | O=c1[nH]c2cc(Cl)ccc2n1C1CCNCC1 | inactive | inactive | inactive | inactive | inactive | inactive | inactive | inactive | inactive | – | – | – | – | – | – | – | – | –
16 | CNC(C)Cc1ccccc1OC (centres undefined) | inactive | inactive | inactive | inactive | inactive | inactive | inactive | inactive | inactive | – | – | – | – | – | – | – | – | –
17 | CC(Cc1ccccc1)NCCCCl (centres undefined) | inactive | inactive | inactive | inactive | inactive | inactive | inactive | inactive | inactive | – | – | – | – | – | – | – | – | –
18 | C[C@H](N)[C@H](O)c1ccc(O)c(O)c1 | 26600 nM (active) | inactive | inactive | inactive | inactive | inactive | inactive | inactive | inactive | – | – | – | – | – | – | – | – | –
19 | CN(C)C(=S)SSC(=S)N(C)C | 266 nM (active) | 246 nM (active) | 150 nM (active) | 347 nM (active) | 188 nM (active) | 335 nM (active) | 299 nM (active) | 1680 nM (active) | 211 nM (active) | 1310 nM (active) | 329 nM (active) | 928 nM (active) | 185 nM (active) | 8270 nM (active) | 1040 nM (active) | inactive | 233 nM (active) | –
20 | CCC1(c2ccccc2)CCC(=O)NC1=O (centres undefined) | inactive | inactive | inactive | inactive | inactive | inactive | inactive | inactive | inactive | – | – | – | – | – | – | – | – | –
21 | CC1Sc2c(C(=O)O)c(=O)c3cc(F)c(N4CCNCC4)cc3n21 (centres undefined) | inactive | inactive | inactive | inactive | inactive | inactive | inactive | inactive | inactive | inactive | – | 14700 nM (active) | inactive | – | inactive | inactive | inactive | inactive
22 | CC1N=C(N)OC1c1ccccc1 (centres undefined) | inactive | inactive | inactive | inactive | inactive | – | inactive | inactive | inactive | – | – | – | – | – | – | – | – | –
23 | CCC1(c2cccc(O)c2)CCCCN(C)C1 (centres undefined) | inactive | inactive | inactive | inactive | inactive | inactive | inactive | inactive | inactive | – | – | – | – | – | – | – | – | –
24 | CC1=C2[C@H]3OC(=O)[C@@H](C)[C@@H]3CC[C@@]2(C)C=CC1=O | inactive | inactive | inactive | inactive | inactive | – | inactive | inactive | inactive | – | – | – | – | – | – | – | – | –
25 | CCC(OC(C)=O)C(CC(C)NC)(c1ccccc1)c1ccccc1 (centres undefined) | 43700 nM (active) | 35900 nM (active) | 39000 nM (active) | 28500 nM (active) | 27600 nM (active) | – | inactive | – | – | – | – | – | – | – | – | – | – | –
